Source: PubChem
mHTT CaM bind: mutant huntingtin-calmodulin interaction inhibitors – biochemical, AlphaScreen, primary screen | inhibition, % at 15 µM | AID 1671202, 2021 | AlphaScreen His-mHTT/GST-CaM binding, luminescence | P42858 | 3.6% of 190,000 active;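 also: 0% = both proteins with DMSO and 100% = one protein alone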
Pf apPOL inh: Pf-apPOL inhibitors, biochemical, fluorescence | 0.25% of 210,000 active | Plasmodium falciparum apicoplast DNA polymerase (apPOL) | Recombinant Pf-apPOL, molecular beacon fluorescence, 1.5 h | inhibition, % at 10 µM
The depositor's hits bear a star. Most compounds without a hit are left out; they make up all but 3.6% or so of the library. Rule as the data show it: active = inhibition above about 50%; inactive = the rest.

C=CC(=O)N1[C@H](C(=O)OCC)CSCCS1(=O)=O was read as mHTT CaM bind 4.2 and Pf apPOL inh -3.6.
For Cc1ccc(CNC(=O)N2CCC3(CC2)Nc2ccccc2-n2cccc23)cc1 the results were mHTT CaM bind 77.4* and Pf apPOL inh -3.3.
Screening COc1ccc(N2CCN(C(=O)c3sc4cc(Cl)ccc4c3Cl)CC2)cc1 returned mHTT CaM bind 0.6 and Pf apPOL inh 4.6.
O=S(=O)(c1ccc(-c2csc(=Nc3cccc(Cl)c3)n2CCO)cc1)N1CCCCC1 was read as mHTT CaM bind 51.0* and Pf apPOL inh -6.8.
OC(CSCc1cccc(C(F)(F)F)c1)C(O)CSCc1cccc(C(F)(F)F)c1 (configuration not stated) was read as mHTT CaM bind 100.1*.
For Cc1ccc(C)c(N2CCN(C(=O)c3cccc(-c4nccnc4N(C)C)c3)CC2)c1 the results were mHTT CaM bind 43.9 and Pf apPOL inh -0.3.
`O=C(c1ccccn1)N1CCCC2(C1)Nc1ccccc1NC2=NCc1ccccc1` (configuration not stated) gave mHTT CaM bind 45.0 and Pf apPOL inh -9.0.
For CC(=O)NC1=NN(C(C)=O)C(C)(c2ccc(F)cc2)S1 (configuration not stated) the results were mHTT CaM bind 0.0 and Pf apPOL inh 5.2.
c1ccc(-c2csc(Nc3ncccn3)n2)nc1 was read as mHTT CaM bind 98.0* and Pf apPOL inh -1.2.
`Cc1c(NC(NC(=O)C(C)C)C(Cl)(Cl)Cl)c(=O)n(-c2ccccc2)n1C` (configuration not stated) gave mHTT CaM bind -2.0 and Pf apPOL inh -5.5.
`COc1cccc(C2CC(c3cccc(C)c3)=NN2C(=O)CN2CCCC2)c1` (configuration not stated) gave mHTT CaM bind 100.3* and Pf apPOL inh 6.0.
CCC1=NOC(C(=O)Nc2ccc(F)cc2)C1 (configuration not stated) was read as mHTT CaM bind 2.7 and Pf apPOL inh 1.7.
`N[C@@H](Cc1ccc(O)c(O)c1)C(=O)O` gave Pf apPOL inh 8.5.
For CC(=O)Nc1ccc2c(c1)OCCO2 the results were Pf apPOL inh -1.8.
`CCOc1ccccc1NC(=O)C1CCCN(C(=O)c2ccccc2F)C1` (configuration not stated) gave mHTT CaM bind 24.8 and Pf apPOL inh -15.7.
O=c1[nH]c(/C=C/c2cc(Br)ccc2O)nc2ccccc12 was read as mHTT CaM bind -0.7 and Pf apPOL inh 1.6.
Cc1ccc2nc(/C(C#N)=C/c3cccc(O)c3)[nH]c2c1 was read as mHTT CaM bind 69.8* and Pf apPOL inh -4.0.
`O=C(CC1CCCC1)N1CCC(O)(c2ccccc2)C(N2CCCC2)C1` (configuration not stated) gave mHTT CaM bind 76.9* and Pf apPOL inh 0.7.
O=C(CCC1CCCN(C(=O)Nc2ccc(F)cc2)C1)NCC1CCCCC1 (configuration not stated) was read as mHTT CaM bind 2.3 and Pf apPOL inh -2.5.
Screening CN(CC(=O)NCCc1ccccc1)S(=O)(=O)c1ccc2[nH]c3c(c2c1)CCCC3 returned mHTT CaM bind 32.8 and Pf apPOL inh -4.1.
For COc1ccc(-c2nc(COc3ccc(F)c(C)c3)no2)cc1 the results were mHTT CaM bind -22.3 and Pf apPOL inh -0.6.
`COc1ccc(C2=NN(CN3C(=O)C(=O)c4ccccc43)C(c3ccccc3)C2)cc1` (configuration not stated) gave mHTT CaM bind 2.0 and Pf apPOL inh -1.0.
`CS(=O)(=O)c1ccc2nc(NC(=O)c3ccc(Br)o3)sc2c1` gave mHTT CaM bind -5.5 and Pf apPOL inh -3.5.
`COCCn1cc2c3c(cccc31)CN(C(=O)COc1ccccc1)CC2` gave mHTT CaM bind 54.9* and Pf apPOL inh -1.2.
For O=C(c1ccc2nc(N3C(=O)CCC3=O)sc2c1)N(CCO)c1ccccc1 the results were mHTT CaM bind 10.5 and Pf apPOL inh -3.6.
For Cc1ccnc(NC(=O)C2c3ccccc3C(=O)N3CCc4ccccc4C23)c1 (configuration not stated) the results were mHTT CaM bind 31.0 and Pf apPOL inh -2.2.
Screening CCOc1ccc(NC(=O)N2CCC3(CC2)Nc2cc(F)ccc2-n2cccc23)cc1 returned mHTT CaM bind 65.5* and Pf apPOL inh 1.3.
`O=[N+]([O-])c1c(Nc2ccccc2O)ncnc1Nc1ccccc1O` gave mHTT CaM bind 69.0* and Pf apPOL inh -2.2.
O=C(Nc1ccccc1C(=O)O)c1ccc2c(c1)C(=O)N(c1ccc(Br)cc1)C2=O was read as mHTT CaM bind 6.0 and Pf apPOL inh -1.0.
CCN(CC)c1ccc(CN2CCSCC2)cc1 was read as mHTT CaM bind 24.7 and Pf apPOL inh 0.0.
`O=C(c1ccc(-c2ccsc2)nc1)N1CCN(C2CCCCC2)CC1` gave mHTT CaM bind -3.0 and Pf apPOL inh -0.6.
O=C1CN(C(=O)c2ccc(F)cc2)C(c2ccc(F)cc2)c2cc(F)ccc2N1 (configuration not stated) was read as mHTT CaM bind 3.0 and Pf apPOL inh -9.8.
For O=C(c1cccs1)N1CCCC(c2ccnc(Nc3ccccc3F)n2)C1 (configuration not stated) the results were mHTT CaM bind 29.7 and Pf apPOL inh -1.2.
For Cc1nnc(NC(=O)CN2CC(c3nc(Cc4ccccc4)no3)C2)s1 the results were mHTT CaM bind -2.8 and Pf apPOL inh -5.0.
`O=C(C=NNc1ccccc1)Nc1ccccc1C(=O)O` gave Pf apPOL inh 88.5*.
For O=C(CCC1CCN(c2cc(NC3CC3)ncn2)CC1)NCc1ccc(F)cc1F the results were mHTT CaM bind 3.6 and Pf apPOL inh -2.5.
For O=C1NCC(CN(c2ccccc2)c2ccccc2)O1 (configuration not stated) the results were mHTT CaM bind 83.0* and Pf apPOL inh -3.0.
Screening O=C(O)CC1NC(=O)C(Cc2ccccc2)NC1=O (configuration not stated) returned mHTT CaM bind -4.9 and Pf apPOL inh -0.7.
`Cc1oc(C(C)(C)C)cc1-c1cc(NS(=O)(=O)c2ccc(Cl)cc2)n[nH]1` gave Pf apPOL inh -1.0.
Screening COc1ccc(-c2nnc(NC(=O)c3cccs3)o2)cc1 returned mHTT CaM bind 66.0* and Pf apPOL inh -34.5.
Screening Nc1nonc1-c1noc(CCl)n1 returned mHTT CaM bind -8.1.
O=C1CCC[C@@H]2C[C@@]3(C[C@@H]4CCN1[C@H]24)Nc1cc(Cl)ccc1NC3=NC1CCCCC1 was read as mHTT CaM bind 29.7 and Pf apPOL inh -2.2.
`COc1ccc(C=O)cc1OCc1ccccc1[N+](=O)[O-]` gave mHTT CaM bind 1.4 and Pf apPOL inh 94.1*.
COc1cc(/C=C/C(=O)Nc2ccc3nc(N4CCN(C)CC4)cc(C)c3c2)cc(OC)c1OC was read as mHTT CaM bind 21.0 and Pf apPOL inh -3.9.
`Cn1nc(-c2nc(-c3ccccc3)no2)c2c1CCN(C(=O)c1ccccc1)C2` gave mHTT CaM bind 51.5* and Pf apPOL inh -0.1.
`O=c1c(NCc2ccc(F)cc2)nc2ccncc2n1Cc1ccccc1` gave mHTT CaM bind -0.6 and Pf apPOL inh -7.4.
